In all, about 5,500 compounds went through this assay and about 2,000 (36%) were called active. Roughly 18% stayed inconclusive and do not appear here. Cut-off read from the data, not from the text of the source: active = normalized growth mostly below about 0.91 (no sharp cut-off); inconclusive = no clear call, values can overlap the other calls; inactive = mostly above about 0.92. Some of the results follow.
Test: chemical genetic growth profiling, strain panel (AID 1159580);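 note: tested at 20 µM; growth read once vehicle control cultures reached saturation at 30 °C; 1 = growth at the plate median or of vehicle wells; lower values mean less growth of the strain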
Details: growth OD

Measured: normalized growth

Cc1c(N(C)CS(=O)(=O)O)c(=O)n(-c2ccccc2)n1C
inactive: S. cerevisiae deletion strains, locus YJR075W, strain HOC1, active compounds read low 1 | S. cerevisiae deletion strains, locus YKL009W, strain mrt4, active compounds read low 1.03 | S. cerevisiae deletion strains, locus YKL068W, active compounds read low 0.998 | S. cerevisiae deletion strains, locus YKL085W, strain MDH1 (second series), active compounds read low 0.99 | S. cerevisiae deletion strains, locus YKL085W, strain MDH1, active compounds read low 0.99 | S. cerevisiae deletion strains, locus YKL160W, strain elf1, active compounds read low 1.02 | S. cerevisiae deletion strains, locus YKL190W, strain CNB1, active compounds read low 1.01 | S. cerevisiae deletion strains, locus YKR001C, strain vps1, active compounds read low 1.01 | S. cerevisiae deletion strains, locus YKR026C, strain gcn3, active compounds read low 1.01 | S. cerevisiae deletion strains, locus YKR091W, strain srl3, active compounds read low 1.01 | S. cerevisiae deletion strains, locus YLL001W, strain dnm1, active compounds read low 1.01 | S. cerevisiae deletion strains, locus YLL026W, active compounds read low 1.01 | S. cerevisiae deletion strains, locus YLL041C, strain sdh2, active compounds read low 1 | S. cerevisiae deletion strains, locus YLR027C, strain aat2, active compounds read low 1.01 | S. cerevisiae deletion strains, locus YLR039C, strain RIC1, active compounds read low 0.92 | S. cerevisiae deletion strains, locus YLR058C, strain SHM2, active compounds read low 0.987 | S. cerevisiae deletion strains, locus YLR102C, strain apc9, active compounds read low 0.984 | S. cerevisiae deletion strains, locus YLR113W, strain HOG1, active compounds read low 0.996 | S. cerevisiae deletion strains, locus YLR221C, strain rsa3, active compounds read low 1.01 | S. cerevisiae deletion strains, locus YLR258W, strain gsy2, active compounds read low 1.01 | S. cerevisiae deletion strains, locus YLR262C, strain YPT6 (second series), active compounds read low 0.999 | S. cerevisiae deletion strains, locus YLR262C, strain YPT6, active compounds read low 0.962 | S. cerevisiae deletion strains, locus YLR268W, strain sec22, active compounds read low 0.992 | S. cerevisiae deletion strains, locus YLR320W, strain mms22, active compounds read low 1.03 | S. cerevisiae deletion strains, locus YLR330W, strain CHS5, active compounds read low 0.993 | S. cerevisiae deletion strains, locus YLR342W, strain FKS1 (second series), active compounds read low 0.961 | S. cerevisiae deletion strains, locus YLR342W, strain FKS1, active compounds read low 1.02 | S. cerevisiae deletion strains, locus YLR357W, strain rsc2, active compounds read low 1.03 | S. cerevisiae deletion strains, locus YLR370C, strain arc18, active compounds read low 1 | S. cerevisiae deletion strains, locus YLR371W, strain rom2, active compounds read low 0.977 | S. cerevisiae deletion strains, locus YLR384C, strain iki3, active compounds read low 1.01 | S. cerevisiae deletion strains, locus YLR418C, strain cdc73, active compounds read low 0.948 | S. cerevisiae deletion strains, locus YML016C, strain PPZ1, active compounds read low 0.99 | S. cerevisiae deletion strains, locus YML032C, strain rad52, active compounds read low 0.999 | S. cerevisiae deletion strains, locus YML120C, strain ndi1, active compounds read low 1.01 | S. cerevisiae deletion strains, locus YML124C, strain tub3, active compounds read low 0.988 | S. cerevisiae deletion strains, locus YMR058W, strain fet3, active compounds read low 1.01 | S. cerevisiae deletion strains, locus YMR078C, strain ctf18, active compounds read low 0.978 | S. cerevisiae deletion strains, locus YMR125W, strain sto1, active compounds read low 1.02 | S. cerevisiae deletion strains, locus YMR129W, active compounds read low 1 | S. cerevisiae deletion strains, locus YMR205C, strain PFK2, active compounds read low 1.02 | S. cerevisiae deletion strains, locus YMR223W, strain ubp8, active compounds read low 0.962 | S. cerevisiae deletion strains, locus YMR231W, strain pep5, active compounds read low 1.02 | S. cerevisiae deletion strains, locus YMR263W, strain SAP30, active compounds read low 1.01 | S. cerevisiae deletion strains, locus YMR307W, strain GAS1, active compounds read low 0.906 | S. cerevisiae deletion strains, locus YNL067W, strain RPL9B, active compounds read low 1.01 | S. cerevisiae deletion strains, locus YNL071W, strain lat1, active compounds read low 1.02 | S. cerevisiae deletion strains, locus YNL183C, strain NPR1, active compounds read low 0.924 | S. cerevisiae deletion strains, locus YNL209W, strain ssb2, active compounds read low 1.02 | S. cerevisiae deletion strains, locus YNL233W, strain BNI4, active compounds read low 1 | S. cerevisiae deletion strains, locus YNL248C, strain rpa49, active compounds read low 1.02 | S. cerevisiae deletion strains, locus YNL250W, strain rad50, active compounds read low 0.969 | S. cerevisiae deletion strains, locus YNL271C, strain bni1, active compounds read low 0.992 | S. cerevisiae deletion strains, locus YNL298W, strain CLA4, active compounds read low 0.993 | S. cerevisiae deletion strains, locus YNL307C, strain MCK1, active compounds read low 0.987 | S. cerevisiae deletion strains, locus YNL322C, strain KRE1 (second series), active compounds read low 1.01 | S. cerevisiae deletion strains, locus YNL322C, strain KRE1, active compounds read low 0.998 | S. cerevisiae deletion strains, locus YNR049C, strain mso1, active compounds read low 1 | S. cerevisiae deletion strains, locus YNR052C, strain pop2, active compounds read low 0.985 | S. cerevisiae deletion strains, locus YOL006C, strain TOP1, active compounds read low 1.14 | S. cerevisiae deletion strains, locus YOL012C, strain htz1 0.803 | S. cerevisiae deletion strains, locus YOL147C, strain pex11, active compounds read low 0.985 | S. cerevisiae deletion strains, locus YOR001W, strain rrp6, active compounds read low 1.01 | S. cerevisiae deletion strains, locus YOR061W, strain CKA2, active compounds read low 0.989 | S. cerevisiae deletion strains, locus YOR069W, strain VPS5, active compounds read low 0.984 | S. cerevisiae deletion strains, locus YOR070C, strain gyp1, active compounds read low 1.01 | S. cerevisiae deletion strains, locus YOR080W, strain dia2, active compounds read low 1.01 | S. cerevisiae deletion strains, locus YOR083W, strain WHI5, active compounds read low 1.02 | S. cerevisiae deletion strains, locus YOR106W, strain vam3, active compounds read low 1.03 | S. cerevisiae deletion strains, locus YOR136W, strain idh2, active compounds read low 0.986 | S. cerevisiae deletion strains, locus YOR144C, strain elg1, active compounds read low 0.989 | S. cerevisiae deletion strains, locus YOR184W, strain ser1, active compounds read low 1.03 | S. cerevisiae deletion strains, locus YOR231W, strain MKK1, active compounds read low 0.996 | S. cerevisiae deletion strains, locus YOR265W, strain rbl2, active compounds read low 1.01 | S. cerevisiae deletion strains, locus YOR270C, strain vph1, active compounds read low 1.05 | S. cerevisiae deletion strains, locus YOR290C, strain snf2, active compounds read low 1.01 | S. cerevisiae deletion strains, locus YOR316C, strain cot1, active compounds read low 0.981 | S. cerevisiae deletion strains, locus YPL051W, strain arl3, active compounds read low 1.01 | S. cerevisiae deletion strains, locus YPL055C, strain LGE1, active compounds read low 1.05 | S. cerevisiae deletion strains, locus YPL078C, strain atp4, active compounds read low 1.02 | S. cerevisiae deletion strains, locus YPL106C, strain sse1, active compounds read low 1.02 | S. cerevisiae deletion strains, locus YPL240C, strain hsp82, active compounds read low 1.01 | S. cerevisiae deletion strains, locus YPL256C, strain CLN2, active compounds read low 1.01 | S. cerevisiae deletion strains, locus YPR119W, strain clb2, active compounds read low 0.986 | S. cerevisiae deletion strains, locus YPR141C, strain kar3, active compounds read low 0.981 | S. cerevisiae deletion strains, locus YPR163C, strain tif3, active compounds read low 1.01 | S. cerevisiae deletion strains, locus YPR167C, strain met16, active compounds read low 0.977 | S. cerevisiae deletion strains, strain wtn01, active compounds read low 0.986 | S. cerevisiae strains, strain wild type, active compounds read low 0.995
